Data: the supplement of paper PMC12819154, “High-throughput peptide-centric local stability assay extends protein–ligand identification to membrane proteins, tissues and bacteria” (Nature Structural & Molecular Biology, 2025)

compound: Nc1ncnc2c1ncn2[C@@H]1O[C@H](COP(=O)(O)OP(=O)(O)OP(=O)(O)O)[C@@H](O)[C@H]1O [adenosine 5'-triphosphate]; assay: log2 fold change of tryptic peptide abundance, ligand vs vehicle (limited proteolysis) (log2 ratio); higher = more trypsin-susceptible (destabilized); settings: ligand concentration: 5 mM; sample: E. coli desalted lysate; replicate design: treated before aliquoting
Procedure: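 HT-PELSA: desalted E. coli K-12 BW25113 lysate (with 12 mM MgCl2) incubated with 5 mM ATP (pH 7) or water for 30 min at 25 C, then a 4 min trypsin pulse at 22 C. Peptides were quantified by DIA-MS (4 replicates). Value is the peptide log2 fold change (treated/control); negative = stabilized. Scale: negative = ligand-stabilized region.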
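Also: lysate desalted by size exclusion to strip endogenous ATP, peptide intensities built from DIA-NN precursor signals, and peptides missing any value discarded before comparison.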

Target	log2 fold change
UniProt Q46906 (peptide sequence: AEGFFCIHR, peptide start residue: 99)	-0.839
UniProt P24202 (peptide sequence: LKSRPDAVDLDPK, peptide start residue: 114)	0.712
UniProt P43340 (peptide sequence: KIQVTELDLYRR, peptide start residue: 34)	1.23
UniProt P75796 (peptide sequence: VHGLLPGKDAAAR, peptide start residue: 430)	1.01
UniProt P08192 (peptide sequence: FQIVSESPR, peptide start residue: 290)	-0.913
UniProt P76222 (peptide sequence: LLAVADWR, peptide start residue: 97)	-0.698
UniProt P76440 (peptide sequence: EELDEFPASEKEFTSAR, peptide start residue: 286)	0.874
UniProt P00903 (peptide sequence: GLANPLTVTR, peptide start residue: 117)	-0.376
UniProt Q46915 (peptide sequence: AMNSEAVVR, peptide start residue: 181)	-0.607
UniProt P77608 (peptide sequence: AAEQGEAIAPLR, peptide start residue: 16)	0.736
UniProt P32703 (peptide sequence: AATAEVAIVAIQK, peptide start residue: 440)	1.52
UniProt P04994 (peptide sequence: TGAALHDILHVLK, peptide start residue: 149)	0.643
UniProt P24255 (peptide sequence: KHNGHWTVELNSDSIPR, peptide start residue: 280)	0.899
UniProt P78061 (peptide sequence: FCHVYHACK, peptide start residue: 441)	-1.83
UniProt P31554 (peptide sequence: GNIMWENEFR, peptide start residue: 268)	-0.46
UniProt P0A9U1 (peptide sequence: LIASGTPDDLK, peptide start residue: 537)	-0.834
UniProt P0A959 (peptide sequence: QGWMVLNGPKKHAK, peptide start residue: 249)	1.18
UniProt P38035 (peptide sequence: APILLNGPTGAGK, peptide start residue: 209)	-1.38
UniProt P30015 (peptide sequence: TGDTPAQER, peptide start residue: 132)	-2.26
UniProt P32173 (peptide sequence: DAPVVWVHDGERDHPTIALVNR, peptide start residue: 119)	-0.372

Target	log2 fold change
UniProt P32684 (peptide sequence: ITLVQGLNR, peptide start residue: 179)	0.498
UniProt P26281 (peptide sequence: ALGDIPESHILTVSSFYR, peptide start residue: 25)	-3.29
UniProt P28630 (peptide sequence: LSLLWPDGK, peptide start residue: 188)	-0.437
UniProt P21514 (peptide sequence: NPIPVTPEAR, peptide start residue: 237)	-2.06
UniProt P77433 (peptide sequence: GEFLNNVAQALGRPLR, peptide start residue: 5)	0.243
UniProt P32144 (peptide sequence: NILLVADHTK, peptide start residue: 206)	-0.398
UniProt P09030 (peptide sequence: CSFLPEER, peptide start residue: 177)	-1.54
UniProt P09152 (peptide sequence: GHEFMLK, peptide start residue: 724)	0.491
UniProt P39099 (peptide sequence: SRIATTEPGTK, peptide start residue: 330)	0.877
UniProt Q46800 (peptide sequence: LAFGVAAPTPIR, peptide start residue: 215)	0.403
UniProt P03018 (peptide sequence: AHHMDANLPQDFQILDSEDQLR, peptide start residue: 100)	-2.2
UniProt P06612 (peptide sequence: ADHIYLATDLDREGEAIAWHLR, peptide start residue: 103)	-1.02
UniProt P23898 (peptide sequence: SSLDNVYWQK, peptide start residue: 137)	0.793
UniProt P39830 (peptide sequence: GANQVVMGER, peptide start residue: 528)	1.21
UniProt P75821 (peptide sequence: DIKEDFRPHR, peptide start residue: 126)	-1.6
UniProt P05055 (peptide sequence: GDISEFAPR, peptide start residue: 546)	-0.643
UniProt P0DMC5 (peptide sequence: FTDTGCIVLHVR, peptide start residue: 600)	-1.13
UniProt P02919 (peptide sequence: SIGSLAK, peptide start residue: 507)	0.413
UniProt P75829 (peptide sequence: EIAEIASK, peptide start residue: 298)	-0.281
UniProt P05707 (peptide sequence: VGSKHNSGYSAAK, peptide start residue: 146)	-3.4
